The target of assay [1] is Lysosomal acid glucosylceramidase (Homo sapiens) (UniProt P04062). Nature of the assay: Glucocerebrosidase-p2 (AID 348; in the data active = potency below about 10 µM; note: potency is the fitted concentration of half-maximal effect). The settings on record: purified GBA, blue fluorogenic substrate, 40 min. Summed up:
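Normal human glucocerebrosidase (0.2 nM) with blue fluorogenic substrate (80 uM final) in citrate/phosphate pH 5.9 with 10mM sodium taurocholate, 0.01% tween-20; 40 min RT, NaOH/glycine stop; fluorescence Ex 365/Em 440; AC50 from a titration from 0.6 nM upwards.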

Assay [2] is described as follows: AP1 Signaling Pathway (AID 357).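 Note: ME-180 reporter cells stimulated with EGF at its EC50 level; % is set by controls: 0 for no effect and ±100 for the full control effect.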 The following applies: ME-180 AP-1-bla reporter, EGF-induced, beta-lactamase ratio, 5 h; at 7.69 µM (top of the series) unless noted. Summed up:
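Beta-lactamase reporter under AP-1 response element, ME-180 background. Stimulus: EC50 EGF. Compound exposure 5 h, 37 °C. Detection: CCF4, 2.5 h RT, 460/530 nm. Values: AC50 from titration.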

Assay [3] concerns the target Cytochrome P450 1A2 (Homo sapiens) (UniProt P05177). Nature of the assay: p450-cyp1a2 (AID 410; calls by dose curve; note: potency is the fitted concentration of half-maximal effect). The settings on record: recombinant CYP1A2, luciferin-ME demethylation, luminescence; series mostly up to 11.4 µM. Summed up: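 Read-out is luminescence from luciferin produced by CYP1A2 demethylation of Luciferin-ME (100uM, at Km). Detection reagent stopped the 60 min NADPH-dependent reaction; signals were normalized to 57 uM furafylline.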

Assay [4] is described as follows: Stat Signaling Pathway (AID 446).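 Note: ME-180 cervical cancer cells given 40 pM IL-6 alongside compound; SIE-controlled beta-lactamase reporter measured as 460/530 nm FRET emission ratio; % is set by controls: 0 for no effect and ±100 for the full control effect.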 The following applies: ME-180 SIE beta-lactamase reporter, IL-6 stimulated, 5 h; at 7.69 µM (top of the series) unless noted. Summed up: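 Overnight-plated ME-180 cells bearing a STAT Inducible Element beta-lactamase reporter; 5 h co-exposure to compound and 40 pM IL-6; values normalized to 300 pM IL-6 and 125 nM JAK inhibitor controls.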

Assay [5] deals with Glucocorticoid receptor (Homo sapiens) (UniProt P04150). In words: GR-GFP Redistribution (AID 450;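 active = compounds whose dose series gives a full or clear partial fitted curve of increased nuclear translocation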; note: potency is the fitted concentration of half-maximal effect). The following applies: U2OS GR-GFP nuclear translocation, laser cytometry, 2 h.
Glucocorticoid receptor (Homo sapiens), sequence (P04150 whole entry, looked up): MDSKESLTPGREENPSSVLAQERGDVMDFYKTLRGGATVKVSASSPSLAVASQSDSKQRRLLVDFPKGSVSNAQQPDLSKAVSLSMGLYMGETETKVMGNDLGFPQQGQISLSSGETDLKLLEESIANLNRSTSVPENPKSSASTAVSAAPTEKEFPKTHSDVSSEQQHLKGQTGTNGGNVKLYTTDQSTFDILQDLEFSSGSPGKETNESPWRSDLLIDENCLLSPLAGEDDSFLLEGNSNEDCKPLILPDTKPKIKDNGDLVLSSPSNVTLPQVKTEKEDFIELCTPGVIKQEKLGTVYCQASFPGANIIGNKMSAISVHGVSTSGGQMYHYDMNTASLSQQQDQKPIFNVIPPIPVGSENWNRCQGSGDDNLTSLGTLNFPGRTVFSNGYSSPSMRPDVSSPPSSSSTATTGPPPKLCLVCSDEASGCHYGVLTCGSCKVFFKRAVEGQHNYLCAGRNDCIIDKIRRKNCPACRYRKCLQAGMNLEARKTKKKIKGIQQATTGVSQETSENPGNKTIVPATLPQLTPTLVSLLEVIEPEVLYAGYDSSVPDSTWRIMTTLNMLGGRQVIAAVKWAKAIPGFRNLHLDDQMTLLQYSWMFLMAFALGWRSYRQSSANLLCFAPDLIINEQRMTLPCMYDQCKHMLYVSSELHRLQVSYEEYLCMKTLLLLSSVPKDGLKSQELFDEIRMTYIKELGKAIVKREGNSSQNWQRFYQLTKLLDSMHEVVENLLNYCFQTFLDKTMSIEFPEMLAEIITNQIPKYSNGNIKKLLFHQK
Assay [6] has the same target. Nature of the assay: GR-EFC Redistribution (AID 451; calls by dose curve; note: potency is the fitted concentration of half-maximal effect). The settings on record: CHO-K1 GR-EFC translocation, beta-gal luminescence, 2 h. In outline:
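CHO-K1 cells stably expressing nuclear-localized β-gal enzyme acceptor and GR fused C-terminally to the enzyme donor fragment; ligand-driven nuclear translocation restores β-gal by complementation. Compounds titrated up to 46 uM final, 2 h at 37 °C; luminescence read.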

For assay [7], the target named is Mitogen-activated protein kinase 10 (Mus musculus) (UniProt Q61831). Nature of the assay: JNK3 AlphaScreen Assay (AID 530).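 Note: kinase came from lysate of stimulated human HepG2 cells; signal reports phosphorylation of biotinylated GST-cJun 1-79 at Ser73 with 10 µM ATP; % is set by controls: 0 for no effect and ±100 for the full control effect.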 The settings on record: JNK3 lysate, c-Jun phosphorylation; series mostly up to 11.4 µM. Summed up:
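Biotinylated GST-cJun(1-79) served as substrate for JNK3 in HepG2 lysates stimulated with IL-1beta and TNF-alpha. ATP was 10 uM final, pH 7.6. Ser73 phosphorylation was quantified by AlphaScreen (680 nm excitation).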

The target of assay [8] is 3',5'-cyclic-AMP phosphodiesterase 4B (Homo sapiens) (UniProt Q07343). Nature of the assay: qHTS Assay for Inhibitors of PDE-IV (AID 607; active = well fitted activation curve with a large enough effect in the main read-out, with a control signal flat, not every such curve was filed as active; note: % of control where 0% means no effect). The settings on record: HEK293 ACTOne CNG channel cells, membrane potential fluorescence; series mostly up to 22.9 µM. In outline:
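Live HEK293 cells with a modified cyclic nucleotide-gated (CNG) channel report intracellular cAMP via membrane-potential dye fluorescence (ex 535/em 590 nm). Endogenous PDE-IV was targeted. Compounds were tested at up to 22.9 uM final; RO 20-1724 100 uM served as control.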
For orientation: Quantitative high-throughput screening tests each substance at several concentrations.

The target of assay [9] is Cytochrome P450 3A4 (Homo sapiens) (UniProt P08684). In words: qHTS Assay for Activators of Cytochrome P450 3A4 (AID 885; active = well fitted curve in the direction sought with a large enough effect; an effect the other way counts as inactive or inconclusive; note: nearly all actives have a fitted effect of over 65% in size). The following applies: recombinant CYP3A4, Luciferin-PPXE luminescence, 60 min; series mostly up to 11.4 µM. In outline:
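Using 20nM recombinant human CYP3A4 in potassium phosphate (200mM), substrate Luciferin-PPXE at 25uM, luminescent luciferin detection followed a 60-min RT NADPH reaction; data scaled to 57 uM ketoconazole.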

The target in assay [10] is Cytochrome P450 2C19 (Homo sapiens) (UniProt P33261). In words: qHTS Assay for Inhibitors and Substrates of Cytochrome P450 2C19 (AID 899; active = well fitted curve in the direction sought with a large enough effect; an effect the other way counts as inactive or inconclusive; note: nearly all actives have a fitted effect of over 60% in size; note: potency is the fitted concentration of half-maximal effect; for activity, negative = inhibition: % is set by controls: 0 for no effect and ±100 for the full control effect). The following applies: recombinant CYP2C19, luciferin-H EGE luminescence; series mostly up to 11.4 µM. In outline:
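In 50mM KPO4, the reaction held 5nM enzyme and KM-level (10uM) Luciferin-H EGE; it ran 60 min at 37C after NADPH regeneration and a 10 min compound preincubation. Luminescence values were scaled to 57uM ketoconazole as complete inhibition.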

Assay [11] addresses Cytochrome P450 2D6 (Homo sapiens) (UniProt P10635). In words: qHTS Assay for Inhibitors and Substrates of Cytochrome P450 2D6 (AID 891; active = well fitted curve in the direction sought with a large enough effect; an effect the other way counts as inactive or inconclusive; note: potency is the fitted concentration of half-maximal effect; nearly all actives have a fitted effect of over 60% in size). The following applies: recombinant CYP2D6, luciferin-ME EGE luminescence; series mostly up to 11.4 µM. In outline: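 Luminescent read-out of luciferin formed by 5 nM human CYP2D6 demethylating 30 uM Luciferin-ME EGE (Km level) over 60 min at room temperature after NADPH regeneration addition. Data normalized to full inhibition by 1.43 uM quinidine.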

The target in assay [12] is Cytochrome P450 2C9 (Homo sapiens) (UniProt P11712). Nature of the assay: qHTS Assay for Inhibitors and Substrates of Cytochrome P450 2C9 (AID 883; active = well fitted curve in the direction sought with a large enough effect; an effect the other way counts as inactive or inconclusive; note: potency is the fitted concentration of half-maximal effect; nearly all actives have a fitted effect of over 60% in size). The settings on record: recombinant CYP2C9, luciferin-H luminescence, 60 min; series mostly up to 11.4 µM. In outline: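 CYP2C9 deoxyluciferin hydroxylation, 37C, 60 min with NADPH regeneration; 10nM enzyme, 100uM Luciferin-H (KM). Glo detection reagent stopped reaction; luminescence normalized to sulphaphenazole (57uM) full inhibition.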
Cytochrome P450 2C9 (Homo sapiens), sequence (P11712 whole entry, looked up): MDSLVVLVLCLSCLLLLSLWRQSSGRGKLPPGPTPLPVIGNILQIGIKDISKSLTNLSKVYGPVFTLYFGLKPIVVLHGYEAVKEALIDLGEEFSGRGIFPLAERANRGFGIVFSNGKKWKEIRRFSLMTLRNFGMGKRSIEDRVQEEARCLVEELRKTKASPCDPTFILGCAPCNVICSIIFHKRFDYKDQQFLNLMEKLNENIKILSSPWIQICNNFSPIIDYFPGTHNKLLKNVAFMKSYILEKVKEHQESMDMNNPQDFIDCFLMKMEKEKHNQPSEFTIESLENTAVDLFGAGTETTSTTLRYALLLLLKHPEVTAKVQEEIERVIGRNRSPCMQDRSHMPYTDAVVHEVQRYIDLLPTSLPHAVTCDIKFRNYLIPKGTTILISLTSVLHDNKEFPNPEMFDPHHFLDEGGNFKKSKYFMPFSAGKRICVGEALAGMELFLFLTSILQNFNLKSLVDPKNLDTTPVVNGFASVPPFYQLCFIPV

Assay [13] in a line: qHTS Assay for Identification of Small Molecule Agonists for Hypoxia Response Element Signaling Pathway (AID 914; active = well fitted activation curve with a large enough effect in the signal ratio, with a control signal flat, not every such curve was filed as active; the % refers to the signal ratio; note: % of control where 0% means no effect). The following applies: ME-180 (cervical carcinoma) HRE-bla reporter, beta-lactamase ratio, CoCl2, 17 h; activation: active compounds read high. Summed up:
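Read-out: CCF4 FRET ratio of 460nm to 530nm emission (excitation 405nm) after 2.5 hours at room temperature, taken from HRE-bla ME-180 cells that had been exposed to compound and EC50 CoCl2 for 17 hours.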

Assay [14] concerns the target Cytochrome P450 3A4 (Homo sapiens) (UniProt P08684). Nature of the assay: qHTS Assay for Inhibitors and Substrates of Cytochrome P450 3A4 (AID 884; active = well fitted curve in the direction sought with a large enough effect; an effect the other way counts as inactive or inconclusive; note: potency is the fitted concentration of half-maximal effect; nearly all actives have a fitted effect of over 50% in size). The settings on record: recombinant CYP3A4, Luciferin-PPXE luminescence; series mostly up to 57.1 µM. Summed up: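 Luminescent readout of luciferin produced by CYP3A4 (20 nM) dealkylation of Luciferin-PPXE, 25 uM (its KM). NADPH-driven reaction ran 60 min at RT after 10 min compound preincubation; data scaled to 57 uM ketoconazole as 100% inhibition.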

Unmarked numbers belong to inactive results. Inconclusive results are not listed. Active and inactive are the calls of the source. Unless noted, calls come from the whole dose curve; as a rule, active = well fitted curve in either direction with a large enough effect (not every such curve was filed as active); inconclusive = small, poorly fitted or top-dose-only effect, or another doubt; inactive = flat fitted curve, though single readings scatter.

Cytochrome P450 3A4 (Homo sapiens), sequence (P08684 whole entry, looked up): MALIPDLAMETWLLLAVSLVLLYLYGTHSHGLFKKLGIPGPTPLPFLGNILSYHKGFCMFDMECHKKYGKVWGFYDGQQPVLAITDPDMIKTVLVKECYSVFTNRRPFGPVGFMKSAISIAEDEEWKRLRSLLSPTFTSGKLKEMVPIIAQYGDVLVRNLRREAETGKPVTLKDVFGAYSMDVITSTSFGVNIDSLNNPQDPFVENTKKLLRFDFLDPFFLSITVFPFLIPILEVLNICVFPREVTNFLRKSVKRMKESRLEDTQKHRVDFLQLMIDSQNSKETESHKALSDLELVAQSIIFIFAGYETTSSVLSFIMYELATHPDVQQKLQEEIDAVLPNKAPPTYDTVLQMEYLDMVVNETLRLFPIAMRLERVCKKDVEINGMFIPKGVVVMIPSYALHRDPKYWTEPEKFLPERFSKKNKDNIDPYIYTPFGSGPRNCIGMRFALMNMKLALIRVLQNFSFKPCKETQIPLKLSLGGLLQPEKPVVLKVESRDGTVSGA
Cytochrome P450 2C19 (Homo sapiens), sequence (P33261 whole entry, looked up): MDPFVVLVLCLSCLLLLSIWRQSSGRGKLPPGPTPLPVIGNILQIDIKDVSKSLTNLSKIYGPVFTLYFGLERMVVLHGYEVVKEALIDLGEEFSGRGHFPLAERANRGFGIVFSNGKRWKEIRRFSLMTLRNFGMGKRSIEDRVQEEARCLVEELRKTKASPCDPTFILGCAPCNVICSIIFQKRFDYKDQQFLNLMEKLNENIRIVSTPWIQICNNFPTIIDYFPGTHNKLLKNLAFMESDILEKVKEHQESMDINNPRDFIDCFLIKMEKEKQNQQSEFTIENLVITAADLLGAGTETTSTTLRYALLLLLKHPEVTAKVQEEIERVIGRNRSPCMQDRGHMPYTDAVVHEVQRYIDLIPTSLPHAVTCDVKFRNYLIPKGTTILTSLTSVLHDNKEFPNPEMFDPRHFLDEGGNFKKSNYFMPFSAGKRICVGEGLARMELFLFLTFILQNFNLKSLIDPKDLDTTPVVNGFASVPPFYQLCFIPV
Cytochrome P450 1A2 (Homo sapiens), sequence (P05177 whole entry, looked up): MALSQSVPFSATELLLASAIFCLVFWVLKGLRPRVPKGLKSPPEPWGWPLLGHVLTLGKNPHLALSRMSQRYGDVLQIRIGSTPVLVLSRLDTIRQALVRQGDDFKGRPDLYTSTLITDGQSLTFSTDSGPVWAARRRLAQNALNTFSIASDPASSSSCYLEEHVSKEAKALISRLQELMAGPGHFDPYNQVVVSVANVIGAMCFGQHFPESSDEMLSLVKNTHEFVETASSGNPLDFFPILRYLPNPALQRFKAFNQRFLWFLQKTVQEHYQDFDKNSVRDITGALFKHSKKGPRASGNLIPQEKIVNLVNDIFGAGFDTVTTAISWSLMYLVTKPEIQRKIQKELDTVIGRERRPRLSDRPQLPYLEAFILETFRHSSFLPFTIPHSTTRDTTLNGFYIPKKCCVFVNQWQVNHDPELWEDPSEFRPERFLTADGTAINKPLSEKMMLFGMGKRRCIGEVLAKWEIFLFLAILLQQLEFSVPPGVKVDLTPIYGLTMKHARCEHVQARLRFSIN
Cytochrome P450 2D6 (Homo sapiens), sequence (P10635 whole entry, looked up): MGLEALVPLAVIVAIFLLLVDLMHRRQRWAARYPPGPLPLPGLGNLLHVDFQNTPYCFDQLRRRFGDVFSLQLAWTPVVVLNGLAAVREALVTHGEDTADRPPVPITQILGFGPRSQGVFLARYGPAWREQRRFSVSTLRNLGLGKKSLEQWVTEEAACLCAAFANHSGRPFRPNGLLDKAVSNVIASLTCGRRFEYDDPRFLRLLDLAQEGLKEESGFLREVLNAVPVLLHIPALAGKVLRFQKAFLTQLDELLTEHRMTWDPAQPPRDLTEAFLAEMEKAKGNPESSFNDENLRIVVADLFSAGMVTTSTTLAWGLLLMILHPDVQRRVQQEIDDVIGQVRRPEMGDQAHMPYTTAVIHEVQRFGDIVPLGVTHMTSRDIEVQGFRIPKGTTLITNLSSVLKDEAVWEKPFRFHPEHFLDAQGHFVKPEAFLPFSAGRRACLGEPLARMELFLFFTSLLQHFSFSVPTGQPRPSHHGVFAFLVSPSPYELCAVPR
3',5'-cyclic-AMP phosphodiesterase 4B (Homo sapiens), sequence (Q07343 whole entry, looked up): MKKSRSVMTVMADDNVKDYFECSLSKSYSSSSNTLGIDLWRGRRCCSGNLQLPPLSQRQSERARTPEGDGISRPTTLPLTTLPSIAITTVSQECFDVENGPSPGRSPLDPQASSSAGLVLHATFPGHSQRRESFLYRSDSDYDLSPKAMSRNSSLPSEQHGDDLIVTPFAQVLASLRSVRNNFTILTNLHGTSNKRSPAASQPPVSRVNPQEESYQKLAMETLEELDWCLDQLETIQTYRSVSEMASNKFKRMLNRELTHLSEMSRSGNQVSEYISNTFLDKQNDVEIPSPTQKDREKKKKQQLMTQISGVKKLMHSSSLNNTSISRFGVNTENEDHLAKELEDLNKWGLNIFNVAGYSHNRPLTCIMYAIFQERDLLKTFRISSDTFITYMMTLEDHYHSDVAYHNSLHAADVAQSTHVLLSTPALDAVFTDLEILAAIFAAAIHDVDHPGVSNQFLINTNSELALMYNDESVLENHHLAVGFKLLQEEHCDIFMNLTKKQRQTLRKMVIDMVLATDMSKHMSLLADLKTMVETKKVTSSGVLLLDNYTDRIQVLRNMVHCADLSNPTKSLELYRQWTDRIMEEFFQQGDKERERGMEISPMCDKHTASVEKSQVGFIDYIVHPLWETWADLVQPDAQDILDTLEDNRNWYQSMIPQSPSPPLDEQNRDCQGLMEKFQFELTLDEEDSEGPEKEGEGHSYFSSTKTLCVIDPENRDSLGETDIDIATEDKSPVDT
Lysosomal acid glucosylceramidase (Homo sapiens), sequence (P04062 whole entry, looked up): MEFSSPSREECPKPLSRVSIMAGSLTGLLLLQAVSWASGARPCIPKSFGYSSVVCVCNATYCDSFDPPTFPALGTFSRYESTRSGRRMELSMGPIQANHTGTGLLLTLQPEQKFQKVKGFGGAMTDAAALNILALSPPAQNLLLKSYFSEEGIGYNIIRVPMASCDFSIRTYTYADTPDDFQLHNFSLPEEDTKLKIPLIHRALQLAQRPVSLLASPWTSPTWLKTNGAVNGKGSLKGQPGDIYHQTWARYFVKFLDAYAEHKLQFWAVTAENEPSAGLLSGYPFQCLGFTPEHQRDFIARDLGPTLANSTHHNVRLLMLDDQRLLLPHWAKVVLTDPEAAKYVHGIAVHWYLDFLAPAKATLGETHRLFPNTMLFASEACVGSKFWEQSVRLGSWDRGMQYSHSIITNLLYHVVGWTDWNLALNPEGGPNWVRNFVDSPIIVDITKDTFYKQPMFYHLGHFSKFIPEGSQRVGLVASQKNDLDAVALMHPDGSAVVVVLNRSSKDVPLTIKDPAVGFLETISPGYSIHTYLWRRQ

Consider `Cc1ccc(C(=N)c2ccccc2Cc2cccc3ccccc23)c2ccccc12`, for which the Potency was more than 11.4 µM in [1]; 1 µM (active) in assay [3]; more than 46 µM in [5]; more than 9.22 µM in assay [6]; 1.26 µM (active) in assay [10]. In addition, the activity change, negative = inhibition in assay [2] is -3.34%. Also, in assay [4], the activity, negative = inhibition is 13.8%. Also, the Potency entry in [7], in [8] and in assay [9] was “inactive” each time.
Take `Oc1c([C@H](Nc2ccccn2)c2ccccc2)ccc2cccnc12`: the Potency in assay [1] was more than 11.4 µM; in assay [5], more than 46 µM; in assay [6], more than 9.22 µM; in assay [11] it was 0.316 µM (active). Besides, the activity change, negative = inhibition in assay [2] was -3.08%; in [3], -21.9% [at 2.29 µM]. Also, the activity, negative = inhibition in assay [4] was 15.1%. For the same molecule, the Potency result in assay [7] and in assay [8] was “inactive” each time.
Consider `N#CC(C#N)=NNc1ccc2cn[nH]c2c1`, for which the Potency in [1] was more than 11.4 µM; in [3], 1.26 µM (active); in assay [5], more than 46 µM; in assay [6] it was more than 9.22 µM; in assay [12] it was 2.51 µM (active). For the same molecule, the activity change, negative = inhibition in assay [2] is 1.21%. Further, the activity, negative = inhibition in assay [4] was -12%. Moreover, the Potency entry in assay [7] and in [9] was “inactive” throughout.
For the molecule `Cc1cc(C)cc(C(=N)c2ccccc2Cc2cccc3ccccc23)c1`, the Potency in assay [1] was more than 11.4 µM; in assay [5], more than 46 µM; in assay [6], more than 9.22 µM; in assay [10] it was 1.58 µM (active). Besides, the activity change, negative = inhibition is 1.53% in [2] and -5.4% [at 2.29 µM] in [3]. Further, the activity, negative = inhibition in [4] is 8.92%. The Potency result in assay [7], in assay [8] and in assay [9] was “inactive” throughout.
As for `CCCC1c2c(ccc3ccccc23)Oc2ccc3ccccc3c21`, the Potency in [1] was more than 11.4 µM; in [3], 0.631 µM (active); in assay [5], more than 46 µM; in assay [6] it was more than 9.22 µM; in [10], 0.631 µM (active). Besides, the activity change, negative = inhibition in [2] was 11%. Also, the activity, negative = inhibition in [4] is 10.6%. For the same molecule, the Potency entry in [7] and in [8] was “inactive” each time.
On to `O=C1NC(=O)[C@@](Cc2ccccc2)(c2cccnc2)N1`, for which the figures for the Potency in assay [1], in [5] and in assay [6] were more than 11.4 µM, more than 46 µM and more than 9.22 µM, respectively. The values for the activity change, negative = inhibition in assay [2] and in assay [3] were -12.7% and -17.1% [at 2.29 µM], respectively. For the same molecule, the activity, negative = inhibition in assay [4] is -7.87%. In addition, the Potency entry in assay [7], in [8] and in assay [9] was “inactive” throughout. The activation in assay [13] is 5.55%.
With `O=C(O)c1ccccc1N[C@H](c1ccccc1)c1ccc2cccnc2c1O`, the Potency in assay [1] is more than 11.4 µM; in assay [3], 1.58 µM (active); in assay [5], more than 46 µM; in [6], more than 9.22 µM; in [10] it was 3.98 µM (active). The activity change, negative = inhibition in assay [2] was 0.796%. For the same molecule, the activity, negative = inhibition in [4] was -21.5%. Further, the Potency entry in assay [7] and in assay [8] was “inactive” each time.
For the molecule `O=C(O)C[C@H](NC(=O)CP(=O)(O)O)C(=O)O.[NH-][C@@H]1CCCC[C@@H]1[NH-].[Pt]`, the Potency was more than 11.4 µM in [1], more than 46 µM in [5] and more than 9.22 µM in [6]. Also, the activity change, negative = inhibition in [2] is -4.37%. Moreover, the Potency entry in assay [3] and in assay [8] was “inactive” in each case. The activity, negative = inhibition in assay [4] was -12%.
On to `Cc1[nH]n(-c2ccc(S(=O)(=O)O)cc2)c(=O)c1N=Nc1ccccc1`, for which the Potency in [1] is more than 11.4 µM; in [5] it was more than 46 µM; in assay [6], more than 9.22 µM. For the same molecule, the activity change, negative = inhibition in [2] is -16.3%. Besides, the Potency entry in assay [3], in assay [7], in [8] and in assay [10] was “inactive” each time. The activity, negative = inhibition in [4] is -16.2%. Moreover, the activation in assay [13] is 27.8%.
On to `Clc1ccc2c(NCCNC3CCCCC3)ccnc2c1`, for which the Potency in [1] was more than 11.4 µM; in assay [5], more than 46 µM; in assay [6], more than 9.22 µM; in assay [11], 3.16 µM (active). Moreover, the activity change, negative = inhibition in assay [2] was 5.59%; in assay [3] it was -10.2% [at 2.29 µM]. For the same molecule, the activity, negative = inhibition in assay [4] is 3.49%. Moreover, the Potency result in assay [7] and in [8] was “inactive” each time.
For the molecule `c1ccc(SCCc2ccncc2)cc1`, the Potency in assay [1] is more than 11.4 µM; in assay [3], 0.2 µM (active); in assay [5], more than 46 µM; in assay [6], more than 9.22 µM; in assay [12], 1.26 µM (active); in assay [14], 2.51 µM (active). Moreover, the Potency in [11] was 1.26 µM (active); in assay [10], 0.794 µM (active). The activity change, negative = inhibition in assay [2] is 9.37%. In addition, the activity, negative = inhibition in assay [4] was -2.72%. The Potency result in assay [8] and in assay [9] was “inactive” each time.
Consider `Cc1cc2ccccc2c[n+]1CC(O)C[n+]1cc2ccccc2cc1C`, for which the Potency in [1] was more than 11.4 µM; in assay [5], more than 46 µM; in assay [6], more than 9.22 µM; in [11] it was 0.0251 µM (active). Besides, in [2], the activity change, negative = inhibition was -5.85%. The Potency result in assay [3], in [7] and in assay [8] was “inactive” each time. Further, the activity, negative = inhibition in [4] is 4.97%.
Regarding `O=C(c1cc(Br)ccc1O)c1cc(Br)ccc1O`, the Potency in assay [1] was more than 11.4 µM; in assay [3], 1 µM (active); in [5], more than 46 µM; in [6] it was more than 9.22 µM; in assay [10], 0.199 µM (active). The activity change, negative = inhibition in [2] is -21.4%. In addition, the activity, negative = inhibition in assay [4] is -28%. The Potency result in assay [7] and in assay [8] was “inactive” in each case.
For `CC(=O)O[C@H]1CC[C@@]2(C)C(=CC[C@@H]3[C@H]4CC[C@@H]([C@H](C)C(=O)O)[C@]4(C)CC[C@H]32)C1`, the Potency in assay [1] is more than 11.4 µM; in [3], 3.16 µM (active); in assay [5], more than 46 µM; in assay [6], more than 9.22 µM. The activity change, negative = inhibition in assay [2] is -2.09%. The activity, negative = inhibition in [4] is 9.87%. Besides, the Potency entry in assay [7] and in assay [8] was “inactive” each time. The activation in assay [13] is 1.23%.

Values taken from PubChem BioAssay (NCATS).
